This is a sample that favours compounds with a hit; in the whole collection about 11% have one here.
HPGD block: blocks human HPGD enzyme activity; purified HPGD, NADH fluorescence kinetic, PGE2 substrate; 4.3% of 150,000 active; AID 894; Potency, µM, for the others: top-dose activity change, negative = inhibition, hits mostly inhibitors; also: potency is read from the fitted curve at half-maximal effect
Target sequence (P15428 whole entry, looked up): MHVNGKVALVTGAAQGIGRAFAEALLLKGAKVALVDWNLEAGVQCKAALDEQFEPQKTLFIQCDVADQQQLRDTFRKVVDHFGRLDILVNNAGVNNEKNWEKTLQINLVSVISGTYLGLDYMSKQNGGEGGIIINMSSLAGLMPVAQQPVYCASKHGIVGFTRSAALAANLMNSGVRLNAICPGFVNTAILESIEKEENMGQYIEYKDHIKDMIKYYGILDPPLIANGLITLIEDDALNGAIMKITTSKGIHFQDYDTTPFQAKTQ
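NADH formation kinetics: reaction with 30 uM PGE2 and 1 mM NAD+ (final), 20 nM enzyme, Tris-HCl pH 8 with Tween 20, after 15 min compound preincubation at room temperature. Fluorescence change, last versus first of five reads.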
IMPase cell inh: membrane-permeable compound that blocks inositol monophosphatase; P97697; CHO-M1 cells, IP1 accumulation, HTRF TR-FRET ratio; inhibition (IP1 accumulation), % at 46.1 µM; 120,000 tested, under 10 active; active = well fitted curve in the direction sought with a large enough effect in the signal ratio, not every such curve was filed as active; inconclusive = small, poorly fitted or top-dose-only effect, or a change in a side signal; inactive = no such curve, though single readings can be large or run the other way; the % refers to the signal ratio;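 also: cells stimulated with carbachol in lithium chloride buffer; plate controls were DMSO basal wells for no effect and reference inhibitor wells for full effect; higher means more IMPase inhibition seen as more IP1 and lower FRET ratio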
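Cellular IMPase inhibition is scored as a rise in cytosolic IP1, detected by competitive TR-FRET between d2-labelled IP1 and a europium anti-IP1 antibody. M1-expressing CHO cells were stimulated with carbachol for 30 min at 37C, with lithium (50 mM LiCl) present in the buffer.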
ALDH1A1 block: inhibitors of human aldehyde dehydrogenase 1A1; Purified ALDH1A1, NADH fluorescence, propionaldehyde substrate; 7.3% of 220,000 active; AID 1030; Potency, µM (titrated, usually from 75.3 µM), for the others: top-dose activity, negative = inhibition, actives largely listed as inhibitors;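 also: potency is read from the fitted curve at half-maximal effect; plate controls were no enzyme wells and a reference inhibitor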
Target sequence (P00352 whole entry, looked up): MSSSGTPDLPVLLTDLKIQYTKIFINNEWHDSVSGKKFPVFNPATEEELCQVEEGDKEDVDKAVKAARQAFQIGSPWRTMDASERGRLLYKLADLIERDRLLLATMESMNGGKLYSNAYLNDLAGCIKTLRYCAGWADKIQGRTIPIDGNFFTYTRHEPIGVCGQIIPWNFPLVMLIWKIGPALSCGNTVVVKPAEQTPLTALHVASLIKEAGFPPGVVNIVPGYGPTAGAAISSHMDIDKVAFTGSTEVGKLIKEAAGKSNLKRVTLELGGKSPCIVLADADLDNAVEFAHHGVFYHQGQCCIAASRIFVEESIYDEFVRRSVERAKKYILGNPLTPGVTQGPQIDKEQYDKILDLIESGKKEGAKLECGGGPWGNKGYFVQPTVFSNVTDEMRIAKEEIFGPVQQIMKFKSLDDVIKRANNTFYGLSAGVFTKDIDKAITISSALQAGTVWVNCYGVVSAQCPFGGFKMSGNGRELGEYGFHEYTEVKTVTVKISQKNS
PNC inhibitor: blocks assembly of the perinucleolar compartment | PC3M PTB-GFP, PNC prevalence imaging, 16 h; hits give low values | 3.1% of 140,000 active | activity change (PNC), negative = inhibition, % at 10 µM;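 active = readout at or below -70, meaning at least 70% loss of cells showing the perinucleolar compartment, a nuclear body marking cancer cells; inconclusive = readout between -30 and a set limit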;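 also: plate controls were DMSO wells for no effect and camptothecin positive control wells for full effect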
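PC3M cells stably expressing PTB-GFP, 750–1000 cells/well, treated 16 h at 37 °C with compound (23 nl of library stock), in duplicate. After paraformaldehyde fixation and Hoechst stain, imaged at 20x; PNC prevalence scored by image analysis.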
IMPase Li inh: IMPase inhibition in cells with lithium potentiation; 0.35% of 210,000 active; Potency, µM (highest dose often 59.4 µM), inactives show top-dose activity, negative = IMPase inhibition, actives largely listed as inhibitors; CHO-M1 cells, IP1 TR-FRET (IP-One), carbachol + lithium; active = well fitted inhibition curve with a large enough effect; inconclusive = small, poorly fitted or top-dose-only effect; inactive = no such curve, though single readings can be large or run the other way;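 also: IP1 builds up when IMPase is blocked and the TR-FRET signal falls; potency is read from the fitted curve at half-maximal effect; plate controls were basal vehicle for no effect and high inhibitor control for full effect; nearly all actives have a fitted effect of over 50% in size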
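CHO-M1, 2000 cells/well, 16–30 h culture; cpd + low Li+, 30 min 37C; lysis with d2-IP1/Eu-anti-IP1 Ab, 10 min RT; TR-FRET 665/620 ratio and 620 channel; AC50 via Hill.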
* marks the source's active call; other numbers are inactive results; ? = inconclusive; / = no result given; [ ] = remark or other dose. Unless noted, calls follow the shape of the dose curve; as a rule, active = well fitted inhibition curve with a large enough effect (not every such curve was filed as active); inconclusive = small, poorly fitted or top-dose-only effect, or another doubt; inactive = no such curve, though single readings can be large or run the other way. Unless noted, % is scaled to controls: 0 for no effect and ±100 for the full control effect.

SMILES | HPGD block | IMPase cell inh | ALDH1A1 block | PNC inhibitor | IMPase Li inh
Cc1ccc(C2CC(=O)n3nc(-c4ccc(F)cc4)nc3S2)cc1 (centres undefined) | / | 2 | / | / | /
COCCn1c(=O)c(-c2ccc(Cl)cc2)nc2cnc(OC)nc21 | -27% | / | ? | / | 3%
Cc1ccc(S(=O)(=O)Cc2ccc(C(=O)N3CCN(Cc4ccccc4)CC3)o2)cc1 | -23% | 1 | 8.9µM* | ? | 24%[38.3 µM]
O=C(N/N=C\c1ccc(Br)o1)C1COc2ccccc2O1 (centres undefined) | / | / | ? | / | 3%
Cc1ccc(-n2c(C)cc(C(=O)NS(=O)(=O)c3ccc(C)cc3)c2C)cc1 | -14% | 6 | -1% | ? | 0%
CC1CCN(C(C(=O)NC2CCCCC2)c2cc3c(cc2[N+](=O)[O-])OCO3)CC1 (centres undefined) | -29% | / | ? | 8 | 1%
O=C(NC(=S)NC(=O)c1ccccc1F)c1ccccc1F | 13µM* | 0 | 2µM* | 9 | 13%
CCCCCC(O)/C=C/C=C\CCCCCCCC(=O)O (centres undefined) | -2% | / | 4% | / | 15%
Cc1cc(C)n2c(SC/C(O)=C(\C#N)c3nc4ccccc4[nH]3)nnc2n1 | ? | 2 | 18µM* | 25 | 3%[38.3 µM]
C(=C\c1ccccc1)/CNCC1CCCO1 (centres undefined) | / | / | 25µM* | / | 25%
C/C(=C\C(=O)c1ccccc1)Nc1ccc(O)cc1 | -8% | 8 | -12% | -25 | 25%[38.3 µM]
COC(=O)c1ccccc1NC(=S)NC(NC(=O)c1ccco1)C(Cl)(Cl)Cl (centres undefined) | -12% | -3 | ? | 30 | -2%[38.3 µM]
CC(C)N1CCN(Cc2ccc(-c3ccccc3Cl)o2)CC1CCO (centres undefined) | / | / | ? | / | 3%
COc1ccc(-n2nnc3c(SCC(=O)NCc4ccco4)ncnc32)cc1 | 28µM* | 0 | ? | 2 | 1%[38.3 µM]
O=C(NNC(=S)Nc1ccc(F)c(Cl)c1)c1ccccc1Br | / | / | 13µM* | / | 5%
COC(=S)Nc1cccc(C(F)(F)F)c1 | / | / | 1% | / | /
Cc1ccc(S(=O)(=O)N2CCCCC2)cc1NC(=O)CSc1ncn[nH]1 | / | / | ? | / | 11%
COc1ncc2nc(CCc3ccccc3)c(=O)n(C3CC3)c2n1 | -20% | / | 19µM* | / | 5%
COc1ccc(Cl)cc1-c1nc(SCC(=O)NC2CC2)n[nH]1 | / | / | 0% | / | 2%
Cc1ccc2[nH]c(=O)c(CN(Cc3cccs3)Cc3nnnn3CC3CCCO3)cc2c1 (centres undefined) | -12% | 1 | 20µM* | -18 | -5%[38.3 µM]
Cc1ccc(C(=O)Nc2ccc(Br)cc2)cc1S(=O)(=O)NCc1ccccc1 | / | 19 | / | / | /
CN(Cc1cccc2cnccc12)C(=O)CCc1nnc(CCc2ccccc2)o1 | / | / | 28µM* | / | 11%
O=C(O)CCC(=O)N1CCN(c2cccc(Cl)c2)CC1 | -6% | -2 | 28µM* | 0 | 24%[38.3 µM]
CCC1=C2CC[C@H]3C(=O)NC(=O)[C@H]3[C@H]2[C@@]2(C)C(=NCC(=O)OC)OC(=O)N2C1=O | -7% | / | -3% | / | -10%
COC(=O)NC(C(=O)OC)(C(=O)OC)c1ccccc1 | -3% | / | 4% | / | 10%
SMILES | HPGD block | IMPase cell inh | ALDH1A1 block | PNC inhibitor | IMPase Li inh
Cc1ccc(/C=N/n2c(C3CCCCC3)n[nH]c2=S)s1 | 11µM* | / | -3% | 7 | 3%
COc1ccc(C(C)=O)cc1COC(=O)Cc1n[nH]c(=O)c2ccccc12 | 22µM* | -3 | ? | -9 | 4%[38.3 µM]
CNC(=S)N/N=C(\C)c1cccc([N+](=O)[O-])c1 | -19% | 10 | 13µM* | ? | -6%
Cc1c(C(=O)c2ccccc2)c2ccccn2c1CCc1ccccn1 | / | / | 11µM* | / | 21%
CCOc1ccccc1C(=O)Nc1ccc(S(=O)(=O)Nc2ncccn2)cc1 | / | 2 | / | / | /
CCOC(=O)N1CCN(C(=O)CCC(=O)N2CCOc3ccc(C)cc32)CC1 | / | 1 | 25µM* | -2 | /
COc1ccc(C2C=C(c3ccc(Cl)cc3)Nc3nc(-c4ccc(Cl)cc4)nn32)cc1 (centres undefined) | / | -9 | / | / | /
CCOC(=O)N1CCN(c2c(-c3ccc(C(C)C)cc3)c(=O)c2=O)CC1 | -12% | 3 | -13% | 2 | -20%[38.3 µM]
Fc1cccc(Cl)c1CNn1cn[nH]c1=S | / | / | -11% | / | -3%
COc1cccc(OC)c1Nc1nc(C)nc2c1nnn2Cc1ccccc1Cl | / | / | 4% | / | 4%
CC(C)(C)C(=O)NNC(=O)COc1ccc2ccccc2c1Br | / | / | -9% | / | ?
Cc1cc2nnc(SCc3ccc(F)cc3)n2c2ccccc12 | / | -1 | / | / | /
O=[n+]1c2c(n([O-])c3cc(F)c(N4CCCC4)cc31)CCCC2 | -12% | -5 | 20µM* | ? | -7%[38.3 µM]
O=C(O)C[C@H](Nc1ccccc1)C(=O)O | -10% | / | -2%[13.5 µM] | / | -4%
COc1ccc(OC)c(/C=C/C(=O)N2CCCc3ccccc32)c1 | / | / | ? | / | 9%
Cc1cccc(N2CC(O)=C(c3nc4ccccc4n3C)C2=N)c1 | 11µM* | -4 | 6% | ? | -13%[38.3 µM]
CN1CC(=O)N(CC(=O)Nc2cc(Cl)cc(Cl)c2)C1=O | / | / | 10µM* | / | 2%
COCCOC(=O)C1=C(C)NC(=O)NC1c1cccs1 (centres undefined) | -13% | -3 | 4% | 10 | -2%[38.3 µM]
CC(C)(C)Nc1oc(-c2ccccc2)nc1-c1ccc(C(F)(F)F)cc1 | -9% | / | 15% | / | 6%
CSc1nsc(N/N=C/c2ccccc2)c1C#N | / | / | ? | / | -6%
CC(Cc1ccccc1)C(=O)NCC1CC1 (centres undefined) | -6% | / | 3% | / | -6%
COc1ccc(S(=O)(=O)N(C(C)=O)c2ccc3oc(=O)sc3c2)cc1 | 20µM* | 8 | ? | 4 | 0%[38.3 µM]
COc1ccc2c(CC(=O)Nc3ccc(OC)c(NS(=O)(=O)c4ccc(F)cc4)c3)coc2c1 | -16% | 0 | ? | -127* | 11%[38.3 µM]
C=C[C@@]1(C)CC[C@H](O)[C@H]2C(=O)CCC[C@@H]21 | -5% | / | 10% | / | -3%
COC(=O)/C=C1\OC(c2ccccc2)=CC1=O | 20µM* | / | 10µM* | -13 | 18%
SMILES | HPGD block | IMPase cell inh | ALDH1A1 block | PNC inhibitor | IMPase Li inh
CC(=O)NC(CC(C)C)C(=O)NC(=O)NCc1ccccc1 (centres undefined) | -1% | 5 | 5µM* | 16 | 1%[38.3 µM]
Cc1cc(C)nc(N2CCN(C(=O)c3ccc(S(=O)(=O)N4CCCCCC4)cc3)CC2)n1 | / | / | 18µM* | / | 19%
CCC(C)(C)n1nnnc1CN1CCC(NC(=O)c2ccccc2C)CC1 | -11% | 10 | ? | -100* | 3%
CC(C)C(=O)N1CCc2cc(-c3csc(N)n3)ccc21 | 20µM* | 0 | 14µM* | 45 | 4%[38.3 µM]
O=C(Nc1cccn(Cc2c(F)cccc2Cl)c1=O)NC1CCCCC1 | / | / | 25µM* | / | 7%
CC(=O)c1cccc(NC=C2C(=O)OC3(CCCCC3)OC2=O)c1 | -26% | 8 | 2.2µM* | 0 | -5%[38.3 µM]
